The list is not random: actives were taken first. Their share in the collection is about 3.2%.
Mtb UGM inh: inhibitors of M. tuberculosis UDP-galactopyranose mutase; P9WIQ1; purified UGM, fluorescence polarization probe displacement; inhibition, % at 10 µM; actives 0.06% (n = 320,000); AID 504406; in the data active means inhibition above about 10%, passing the limit was not always enough
Target sequence (P9WIQ1 whole entry, looked up): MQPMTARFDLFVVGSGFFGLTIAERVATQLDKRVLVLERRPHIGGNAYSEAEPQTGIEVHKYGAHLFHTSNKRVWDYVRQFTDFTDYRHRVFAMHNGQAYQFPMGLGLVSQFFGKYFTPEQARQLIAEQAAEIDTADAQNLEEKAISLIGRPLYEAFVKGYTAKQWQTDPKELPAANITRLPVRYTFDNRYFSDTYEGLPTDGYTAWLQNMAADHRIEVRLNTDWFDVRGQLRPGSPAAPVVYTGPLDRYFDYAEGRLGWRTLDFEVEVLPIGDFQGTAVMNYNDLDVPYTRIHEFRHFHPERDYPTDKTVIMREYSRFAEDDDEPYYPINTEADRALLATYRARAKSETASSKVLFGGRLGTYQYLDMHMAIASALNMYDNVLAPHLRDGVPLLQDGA
FBA Mtb inh: Mtb fructose-bisphosphate aldolase inhibition | P9WQA3 | purified M. tuberculosis FBA, fluorescence read-out | inhibition, % at 1 µM | actives 2.3% (n = 360,000); in the data active means inhibition above about 27%;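 further: 0% = vehicle and 100% = reference inhibitor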
PriA SSB inh: blocks PriA binding to SSB C-terminal tail; AlphaScreen SSBct-PriA binding, biotinylated peptide; inhibition, % at 33 µM; actives 0.6% (n = 430,000); AID 1272365; in the data active means inhibition mostly above about 37%, no sharp cut-off; inactive means mostly below about 20%;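 further: plate controls were negative control peptide for no effect and reference peptide for full effect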
Mtb betalactam: beta-lactam sensitization of Mtb H37Rv; inhibition, % at 25 µM; actives 0.27% (n = 330,000); M. tuberculosis H37Rv growth with meropenem, percent inhibition; call rule not given here;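 further: growth measured after seven days incubation then overnight dye step; 0% = bacteria only wells and 100% = bacteria with antibiotic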
Rv3671c inh: inhibits the M. tuberculosis serine protease Rv3671c | actives 0.048% (n = 320,000) | inhibition, % at 5.96 µM | AID 2606; in the data active means inhibition above about 38%;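 further: extracellular domain of Rv3671c used as enzyme; 0% = enzyme with DMSO and 100% = no enzyme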
GDH-TPI inh: inhibits GDH-TPI coupling enzymes, artifact for Mtb FBA screen. GDH-TPI coupled enzyme counterscreen, NADH absorbance. inhibition, % at 4.8 µM. actives 1.2% (n = 360,000). AID 588335; in the data active means inhibition above about 30%;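 further: 0% = DMSO wells and 100% = wells lacking the enzyme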
Starred values were filed as active, the others as inactive; i = inactive; . = not tested or not shown; + = active, no number.

SMILES | Mtb UGM inh | FBA Mtb inh | PriA SSB inh | Mtb betalactam | Rv3671c inh | GDH-TPI inh
CCCCn1nc2cc(C(=O)NCc3ccc(OC(F)(F)F)cc3)ccc2c1OC | -1 | 29* | -10 | 10 | -10 | 5
CSc1ccccc1C(=O)Nc1cc(C)nn1-c1nc2c(cnn2-c2ccc(F)cc2)c(=O)[nH]1 | . | . | 41* | . | . | .
O=C(NN=Cc1c(F)c(F)c(F)c(F)c1F)c1ccc(NS(=O)(=O)c2cccs2)cc1 | -1 | -4 | -4 | 2 | -2 | 36*
CC1CN(c2oc(-c3cccs3)nc2C#N)CC(C)O1 (centres undefined) | -2 | + | 2 | 2 | 4 | 20
COC(=O)c1ccc2cc(F)cc(C)c2n1 | . | 11 | . | . | . | .
COC(=O)CSc1nc(N)c2c3c(sc2n1)CCCC3 | 0 | 4 | -6 | 91 | 3 | 0
CC1=NNC(=O)C1CCC(=O)NN=C/C(Br)=C/c1ccccc1 (centres undefined) | . | . | -7 | . | . | .
COc1ccc(C(=O)Nc2nc(-c3cccnc3)cs2)cc1S(=O)(=O)N1CCOCC1 | . | . | 66 | . | . | .
COC(=O)C1=CN(Cc2ccc(OC)c(OC)c2)C=C(C(=O)OC)C1c1cccc(F)c1 | 0 | 123* | -38 | -10 | 0 | 1
COc1cc(C2/C(=C(\O)c3ccc4c(c3)OCCO4)C(=O)C(=O)N2Cc2ccco2)cc(OC)c1OC (centres undefined) | -3 | 0 | . | -7 | . | 32*
NS(=O)(=O)c1ccc(CCNc2cnc3cc(S(=O)(=O)N4CCCCC4)ccc3n2)cc1 | . | . | 102* | . | . | .
COc1cccc(OCc2cc(C3Nc4ccccc4C(=O)N3Cc3ccco3)ccc2OC)c1 (centres undefined) | . | 13 | 1 | . | . | 3
CC(C)(C)c1ccc(/C=C2/SC(N3CCCC3)=NC2=O)cc1 | -1 | -1 | -5 | 29 | 1 | 37*
COc1cccc(-c2nc(CS(=O)CC(=O)NC(C)CCc3ccccc3)c(C)o2)c1 (centres undefined) | -1 | 0 | -12 | -7 | -6 | -3
C=CCCC(=O)NC[C@](C)(OC)c1cccc(Cl)c1 | . | . | 4 | . | . | .
O=C(/C=C/c1ccc(F)cc1)Nc1ccc(S(=O)(=O)Nc2ncccn2)cc1 | 0 | 2 | -4 | 2 | -10 | 33*
C=CCn1c2ccccc2c(=O)c2cc(C#CC[C@@H](C)O)ccc21 | 4 | + | -23 | 24 | -25 | 13
CSc1ccccc1C(=O)Nc1c2c(nn1CC(=O)NCc1ccccc1)CSC2 | . | . | -8 | . | . | .
CCCN1CCCc2cc(CCNC(=O)COc3ccccc3F)ccc21 | . | . | 83* | . | . | .
CCOc1ccccc1NC(=O)c1csc(Nc2ccccc2)n1 | . | . | -6 | . | . | .
Cc1cc(C)c(NC(=O)Cn2nc(-c3ccco3)c3sc(N4CCOCC4)nc3c2=O)c(C)c1 | . | . | -9 | . | . | .
COc1ccc(NC(=O)c2ncc(-c3ccc(F)cc3)o2)cn1 | . | . | -4 | . | . | .
CC(C)c1ccc(/C=C2\SC(N3CCOCC3)=NC2=O)cc1 | 1 | 0 | -14 | 3 | -5 | 32*
COc1cccc(-c2cc(C(F)(F)F)n3nc(N)nc3n2)c1 | 3 | 5 | -11 | -6 | -4 | 36*
O=C(Nc1nc(-c2ccccn2)cs1)c1cc(S(=O)(=O)N2CCOCC2)ccc1F | . | 3 | 83* | 89 | -12 | 10
SMILES | Mtb UGM inh | FBA Mtb inh | PriA SSB inh | Mtb betalactam | Rv3671c inh | GDH-TPI inh
COc1ccc(S(=O)(=O)NCCCn2nc(-c3ccccc3)ccc2=O)cc1OC | . | . | 1 | . | . | .
CC(NC(=O)OC(C)(C)C)C(=O)Oc1cc2oc(=O)cc(-c3ccccc3)c2cc1Cl (centres undefined) | 0 | 43* | 5 | 12 | -3 | 20
O=c1cc(CN2CCN(Cc3ccccc3)CC2)c2ccc(O)cc2o1 | 0 | 153* | -6 | 4 | -3 | 8
O=C(CSc1nc2c(c(=O)[nH]1)CN(Cc1ccccc1)CC2)Nc1ccc(Cl)c(C(F)(F)F)c1 | . | . | -16 | . | . | .
c1ccc(CNc2nc(-c3ccccc3)nc3ccccc23)cc1 | -1 | 0 | -40 | 86 | -20 | -4
COc1ccc2nc(-c3ccc(OC)c(NC(=O)c4ccc5c(c4)OCO5)c3)cn2n1 | . | . | -12 | . | . | .
COC(=O)N/N=C/c1ccc(-c2ccc(Cl)cc2Cl)o1 | -2 | 4 | i | 95 | -14 | 34*
CCNC(=O)N1c2ccc(OC)cc2C(C)=CC1(C)C | 3 | 16 | 4 | -2 | -10 | 16
O=C(CSc1ccc(-c2ccccn2)nn1)Nc1ccc(Cl)cc1 | . | . | 31 | . | . | .
Cc1ccc(/C=C2\SC(=O)N(CCC(=O)N3CCN(C)CC3)C2=O)cc1 | 1 | 0 | -9 | -4 | -12 | 35*
Cc1ccc2nc(-c3ccncc3)c(NC3CCCC3)n2c1 | 3 | 2 | 3 | -4 | -1 | 11
Cc1cccc(Cn2cnc3c(cnn3CCNC(=O)COc3ccccc3C)c2=O)c1 | . | . | 11 | . | . | .
Cc1ccsc1C(=O)NN=Cc1ccc2c(c1)OCO2 | . | . | -1 | . | . | .
Cc1cccc(NC(=S)NN=Cc2ccc([N+](=O)[O-])s2)c1 | . | . | 39* | . | . | .
Clc1cc2c(c3ncccc13)OCN(CCCN1CCOCC1)C2 | . | . | 105* | . | . | .
Cc1c(CC(=O)N2CCN(C(=O)C3COc4ccccc4O3)CC2)c(=O)oc2cc(O)cc(O)c12 (centres undefined) | 1 | 177* | -3 | -2 | -3 | 17
Cc1cccc(NC(=O)CSc2ccc(-c3ccccn3)nn2)c1 | . | . | 71* | . | . | .
CN(C)C=Nc1ncc(C(=O)c2ccc3ccccc3c2)s1 | . | . | -16 | . | . | .
Cc1cccc(-c2nc(C#N)c(N3CCC(C)CC3)o2)c1 | 3 | 9 | 4 | -4 | . | 0
Cc1cc(N2CCC(C)CC2)nc(-c2ccccc2O)n1 | -1 | 7 | -15 | -1 | 2 | 38*
Cc1ccc(-c2cc(C(=O)N3CCC(NC(=O)c4ccc5c(c4)OCO5)CC3)[nH]n2)c(C)c1 | . | . | -4 | . | . | .
Clc1ccc(-c2cn3cccnc3n2)cc1 | 0 | + | -9 | -12 | 2 | 12
COc1cc(C(=O)N/N=C/c2cn(Cc3cccc(F)c3)c3ccccc23)ccc1O | 1 | 4 | . | 4 | . | 35*
CCCc1cc(=O)oc2cc(OCC(=O)NC(Cc3c[nH]c4ccc(O)cc34)C(=O)O)c(Cl)cc12 (centres undefined) | 1 | 1 | 0 | -6 | -3 | 0
CC1SC(=N/N=C/c2cccc([N+](=O)[O-])c2)N(C(C)(C)C)C1=O (centres undefined) | . | . | i | . | . | .
SMILES | Mtb UGM inh | FBA Mtb inh | PriA SSB inh | Mtb betalactam | Rv3671c inh | GDH-TPI inh
O=S(=O)(O)c1ccc(O)c2ncccc12 | . | . | 99* | . | . | .
COc1ccc2oc(=O)c(C(=O)NCc3ccccc3)cc2c1 | 3 | 4 | -12 | -5 | -7 | 3
O=C(CSc1nc2[nH]c(=O)cc(O)c2s1)Nc1ccc(Br)cc1 | 0 | 6 | -2 | -11 | -1 | 32*
O=C(Nc1ccccc1F)c1cc(C2CCN(C(=O)c3c[nH]c(=O)c(Cl)c3)CC2)[nH]n1 | . | . | 98* | . | . | .
C(=NN1CCN(c2ccccc2)CC1)c1ccccc1 | . | . | 2 | . | . | .
COc1ccccc1NC(=O)N1CCCC(c2nnc(-c3ccc4c(c3)OCO4)o2)C1 (centres undefined) | . | . | 6 | . | . | .
